Measured values reported in the supplement of paper PMC9135407.
Structures can show the parent of a compound that is named as a salt. Unmarked numbers belong to inactive results.

System: primary human hepatic stellate cells (donor 1)
Experiment: COL1A1 mRNA fold change vs DMSO (normalised to PSMB2); higher = more COL1A1 expression, active = hit call of the paper
Conditions: 48 h
Procedure: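 Secondary qRT-PCR screen in primary human HSCs (donor 1), 384-well plates, with compounds dispensed in quadruplicate and incubated for 48 h. Cells-to-CT lysates were used for multiplexed TaqMan qPCR of ACTA2 or COL1A1 with PSMB2 as reference. Fold changes versus DMSO come from a linear model (Ct_gene ~ Ct_PSMB2 + plate + chemical). A hit is defined as COL1A1 and ACTA2 FC <0.5 (FDR <0.05) with PSMB2 between 0.2 and 2.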

| SMILES | COL1A1 mRNA fold change |
| --- | --- |
| CC(C)c1ccc(C(=O)c2cccs2)c(SCCCCCCCCN(C)C)n1 (33.3333 µM) | 0.429 |
| CC#CCOC(=O)c1c(C)nc2sc3c(c2c1N)CCC(O)C3 (stereo not given) (33.3333 µM) | 2.5 |
| Cn1cc(CNCC2CCN(c3ncc(C(=O)NO)cn3)CC2)c2ccccc21 [Quisinostat] (33.3333 µM) | 0.00578 |
| CNCCCC1c2ccccc2C=Cc2ccccc21 [Protryptyline hydrochloride] (22.2333 µM) | 0.548 |
| CN1CCCN(C(c2ccccc2)c2ccc(Cl)cc2)CC1 (stereo not given) [Homochlorcyclizine dihydrochloride] (33.3333 µM) | 0.0131 (active) |
| Cc1nc2ccc(-n3ncc(C(=O)c4cc5ccccc5[nH]4)c3N)cc2[nH]1 (33.3333 µM) | 0.562 |
| CCc1cc2c(cc1CC)CC(NC[C@H](O)c1ccc(O)c3[nH]c(=O)ccc13)C2 [Indacaterol Maleate] (33.3333 µM) | 0.0797 (active) |
| NC1(c2ccc(-c3nc4ccn5c(=O)[nH]nc5c4cc3-c3ccccc3)cc2)CCC1 (11.1 µM) | 0.184 |
| c1cc(OCCN2CCCCC2)cc(-c2n[nH]c3ccc(-c4nnc[nH]4)cc23)c1 (33.3333 µM) | 0.105 (active) |
| CCOC(=O)C1=C(COCCN)NC(C)=C(C(=O)OC)C1c1ccccc1Cl (stereo not given) (33.3333 µM) | 0.437 (active) |
| COC(=O)N[C@H](C(=O)N1CCC[C@H]1c1ncc(-c2ccc(-c3ccc(-c4cnc([C@@H]5CCCN5C(=O)[C@@H](NC(=O)OC)C(C)C)[nH]4)cc3)cc2)[nH]1)C(C)C (33.3333 µM) | 0.0176 |
| O=C1NC(=O)/C(=C/c2ccc(-c3ccc(F)cc3O)o2)S1 (33.3333 µM) | 0.115 |
| CCCCCCCCCCCCCCCCn1cc[n+](Cc2ccccc2)c1C (11.1 µM) | 0.155 |
| CCCSc1ccc2[nH]c(NC(=O)OC)nc2c1 [Albendazole] (33.3333 µM) | 0.881 |
| NC(N)=NC(=O)c1nc(Cl)c(N2CCCCCC2)nc1N [5-(N,N-hexamethylene)amiloride] (33.3333 µM) | 0.0273 (active) |
| COc1cc2ncn(-c3cc(OCc4ccccc4C(F)(F)F)c(C(N)=O)s3)c2cc1OC (33.3333 µM) | 1.1 |
| CS(=O)(=O)CCNCc1ccc(-c2ccc3ncnc(Nc4ccc(OCc5cccc(F)c5)c(Cl)c4)c3c2)o1 (6.66667 µM) | 1.41 |
| CCCCCCCCc1ccc(CCC(N)(CO)CO)cc1 [Fingolimod (FTY720) HCl] (11.1 µM) | 0.392 |
| CCNC(=O)c1noc(-c2cc(C(C)C)c(O)cc2O)c1-c1ccc(CN2CCOCC2)cc1 (11.1 µM) | 1.09 |
| CNCc1ccc(-c2cc(-c3nc(-c4ccc(S(=O)(=O)C(C)C)cc4)cnc3N)on2)cc1 (11.1 µM) | 0.0438 |

| SMILES | COL1A1 mRNA fold change |
| --- | --- |
| CNc1nccc(-c2cccnc2Oc2cc(C(=O)Nc3cccc(C(F)(F)F)c3)ccc2C)n1 (33.3333 µM) | 0.618 |
| CNCCC(Oc1ccc(C(F)(F)F)cc1)c1ccccc1 (stereo not given) [Fluoxetine hydrochloride] (33.3333 µM) | 0.114 (active) |
| CSc1ccc2c(c1)C(N1CCN(C)CC1)Cc1ccccc1S2 (stereo not given) [Methiothepin maleate] (33.3333 µM) | 0.00214 |
| COc1ccccc1OCCNCC(O)COc1cccc2[nH]c3ccccc3c12 (stereo not given) [Carvedilol] (33.3333 µM) | 0.294 |
| NC[C@@H]1O[C@H](C23CC4CC(CC(C4)C2)C3)Cc2c1ccc(O)c2O (33.3333 µM) | 0.136 |
| O=C(Nc1ncc(SCCN2CCCC2)s1)[C@]1(c2ccc(S(=O)(=O)C3CC3)cc2)C[C@H]1C1CCCCC1 (11.1 µM) | 0.0203 (active) |
| C[C@@H](Oc1cc(-c2cnn(C3CCNCC3)c2)cnc1N)c1c(Cl)ccc(F)c1Cl (11.1 µM) | 0.235 (active) |
| Clc1ccc(C2(c3ccc(-c4cn[nH]c4)cc3)CCNCC2)cc1 (33.3333 µM) | 0.285 (active) |
| CCN(CC)CCCCNc1ncc2cc(-c3c(Cl)cccc3Cl)c(NC(=O)NC(C)(C)C)nc2n1 (33.3333 µM) | 0.425 (active) |
| C[C@]12CC[C@H](O)CC1=CC[C@@H]1[C@@H]2CC[C@]2(C)C(n3cnc4ccccc43)=CC[C@@H]12 [Galeterone] (33.3333 µM) | 0.0557 |
| CN1CCN2c3ccccc3Cc3ccccc3C2C1 (stereo not given) [Mianserin hcl] (25.2333 µM) | 0.529 |
| N=C(N)SCCc1ccc(OCc2ccc([N+](=O)[O-])cc2)cc1 [KB-R7943 mesylate] (33.3333 µM) | 0.168 (active) |
| Cc1cnc(-c2cnc(NCCNc3ccc(C#N)cn3)nc2-c2ccc(Cl)cc2Cl)[nH]1 (33.3333 µM) | 1.04 |
| Cc1cc(C(=O)Nc2cc(Nc3ccc4c(/C=C/c5ccccn5)n[nH]c4c3)ccc2F)n(C)n1 (33.3333 µM) | 0.363 (active) |
| CC(C)(C)c1cc(NC(=O)Nc2ccc(-c3cn4c(n3)sc3cc(OCCN5CCOCC5)ccc34)cc2)no1 [Quizartinib  (AC220)] (11.1 µM) | 1.01 |
| Nc1ccc(C(=O)Nc2cccc(-c3nc(N4CCOCC4)c4oc5ncccc5c4n3)c2)cn1 (6.66667 µM) | 1.15 |
| OCCN1CCN(CCCN2c3ccccc3Sc3ccc(C(F)(F)F)cc32)CC1 (33.3333 µM) | 0.0645 |
| CCC/C=C\C=C/C(=O)N[C@@H](CC(N)=O)C(=O)NC(CC(N)=O)C(=O)N[C@@H](C(=O)N[C@H](CCCN)C(=O)N[C@@H](C(=O)N[C@@H](C(=O)N[C@@H](C(=O)N[C@H](C(=O)N[C@@H](Cc1ccccc1)C(=O)N[C@H](CCCN)C(=O)NC(C(=O)N[C@H](C(=O)NC(C(=O)NCC(=O)N[C@@H](CC(C)C)C(=O)N[C@H](C)C(=O)NC(C(=O)O)C1CCC(O)C(Cl)C1)C1CCC(O)CC1)[C@H](C)O)C1CCC(O)CC1)[C@H](C)O)C1CCC(O)CC1)C1CCC(O)CC1)[C@H](C)O)C1CCC(O)CC1 (stereo not given in full) (33.3333 µM) | 1.59 |
| CN1CCC(NC(=O)c2cc(-c3c(O)cc(O)cc3Oc3ccc([N+](=O)[O-])cc3)on2)CC1 (33.3333 µM) | 1.15 |
| C#C[C@]1(O)CC[C@H]2[C@@H]3CCC4=Cc5oncc5C[C@]4(C)[C@H]3CC[C@@]21C [Danazol] (33.3333 µM) | 0.0336 (active) |
